Data on nine compounds can be found in PubChem BioAssay.

Assay [1] can be described thus: inhibitors of TNFa-induced NFkB p65 translocation, primary screen, imaging, HUVEC, MLSMR starter and 10KST1 sets (AID 438;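 active = inhibition above 20% together with a positive visual image hit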;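 also: compound added about 3h40 before a 20 min TNFalpha stimulation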;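 as to inhibition: signal is the nuclear over cytoplasmic p65 intensity ratio per well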). The settings on record: HUVEC TNFa-induced p65 nuclear translocation; cell count: measured here: nuclei count (cytotoxicity indicator), at 2.08 µM; inhibition: at 2 µM, stronger effect = higher value, 0% TNFa-plus-vehicle, 100% no-TNFa wells.
A short description of assay [2]: inhibitors of mutant huntingtin aggregation, primary screen, imaging, exon1htt(103Q)mCFP cells, high-content imaging (AID 483;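 active = visual image review flags a hit and inhibition of aggregation exceeds 20%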;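 also: compound exposure lasted 3 days before fixation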;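 as to nuclei count: percent of the per-plate median nuclei count of sample wells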). The following applies: exon1htt(103Q)mCFP cell line, aggregate imaging, at 2 µM; inhibition of aggregation: stronger effect = higher value; nuclei count: measured here: cell count, toxicity.
Assay [3] is described as follows: inhibitors of E-selectin induction by TNFa, primary screen, imaging, HUVEC, immunofluorescence, MLSMR starter and 10KST1 sets (AID 487;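 active = visually confirmed hit in the image check and inhibition above 20%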;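 as to inhibition: signal is fraction of cell area covered by stained E-selectin grains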;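 as to nuclei count: 100% = median nuclei count of all wells on the same plate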). The settings on record: HUVEC TNFalpha-induced E-selectin immunofluorescence imaging, at 2 µM; inhibition: stronger effect = higher value; nuclei count: measured here: cell number, toxicity.
Assay [4] addresses Voltage-gated potassium channel subunit beta-2 (Rattus norvegicus) (UniProt P62483). Briefly: KvBeta enzyme negative modulators, primary screen, biochemical, NADPH fluorescence (AID 622;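 active = fluorescence slope higher than the sample average by over 3 SD, cut at about -0.22 in these data, passing the limit was not always enough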;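 also: slope of raw intensity against log time taken from 70 to 1610 s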). The settings on record: recombinant KvBeta, 4-cyanobenzaldehyde reduction, at 10 µM, stronger effect = higher value.
Assay [5] shares this target. Briefly: KvBeta positive modulators, primary screen, biochemical, NADPH fluorescence (AID 623;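 active = NADPH fluorescence slope more negative than the mean of all samples by about 3 SD, 99.7% confidence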;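 also: fluorescence intensity change per second fitted from 20 to 320 s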). The following applies: Recombinant KvBeta, NADPH fluorescence decrease slope, 10 min; at 10 µM; stronger effect = lower value.
Assay [6] addresses Alpha-2C adrenergic receptor (Homo sapiens) (UniProt P18825). The experiment in a line: modulators of alpha2C/GIRK thallium flux, primary screen, cell-based, HEK293 alpha2C/GIRK1/2 (AID 624;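 active = fluorescence slope after compound addition differing from the mean of all screened samples at 99.7% confidence, in either direction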;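 also: slope of fluorescence ratio to pre-addition baseline per second over 15 to 24 s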). The following applies: thallium flux BTC fluorescence, at 10 µM, actives lie on both sides.
Assay [7] in a line: inhibitors of Sendai virus-induced IRF3 signaling, primary screen, TLR/RLR signaling modifier project, cell-based, Sendai virus stimulus, luciferase, 10K MLSCN set (AID 602276).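 Also: firefly luciferase from ISG56 promoter only with Renilla not read in this screen; 0% = Sendai virus plus DMSO and 100% = medium plus DMSO without virus.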 The following applies: HEK293 RL24 IRF3 luciferase reporter, at 10 µM, stronger effect = higher value. For orientation: In a reporter assay the amount or activity of a reporter protein is the signal.
The nature of assay [8]: inhibitors of poly I:C-induced TLR3 signaling, primary screen, cell-based, poly I:C stimulus, luciferase, 10K MLSCN set (AID 602277;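 active = inhibition of the reporter signal at or above 50%; inactive = inhibition below 50%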). The settings on record: HEK293-TLR3 RL24 IRF3 luciferase reporter, at 10 µM, stronger effect = higher value.

The source made the active and inactive calls.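 The calls were made as follows, unless noted: active = inhibition at or above 50% at 10 µM; inactive = inhibition below 50%.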

Sequence of Alpha-2C adrenergic receptor (Homo sapiens) (P18825 whole entry, looked up): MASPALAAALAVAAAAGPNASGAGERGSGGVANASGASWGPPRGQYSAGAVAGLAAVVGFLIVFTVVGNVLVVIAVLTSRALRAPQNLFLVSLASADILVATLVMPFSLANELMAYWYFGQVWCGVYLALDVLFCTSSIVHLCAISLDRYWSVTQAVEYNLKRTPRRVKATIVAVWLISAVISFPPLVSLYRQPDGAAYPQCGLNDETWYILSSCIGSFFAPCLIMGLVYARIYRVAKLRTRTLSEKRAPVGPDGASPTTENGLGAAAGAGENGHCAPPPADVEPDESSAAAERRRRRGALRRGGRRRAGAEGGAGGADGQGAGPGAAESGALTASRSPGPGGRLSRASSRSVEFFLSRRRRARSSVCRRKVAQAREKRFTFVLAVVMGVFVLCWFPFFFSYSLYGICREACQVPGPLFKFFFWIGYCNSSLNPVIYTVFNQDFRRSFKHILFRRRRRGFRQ
Sequence of Voltage-gated potassium channel subunit beta-2 (Rattus norvegicus) (P62483 whole entry, looked up): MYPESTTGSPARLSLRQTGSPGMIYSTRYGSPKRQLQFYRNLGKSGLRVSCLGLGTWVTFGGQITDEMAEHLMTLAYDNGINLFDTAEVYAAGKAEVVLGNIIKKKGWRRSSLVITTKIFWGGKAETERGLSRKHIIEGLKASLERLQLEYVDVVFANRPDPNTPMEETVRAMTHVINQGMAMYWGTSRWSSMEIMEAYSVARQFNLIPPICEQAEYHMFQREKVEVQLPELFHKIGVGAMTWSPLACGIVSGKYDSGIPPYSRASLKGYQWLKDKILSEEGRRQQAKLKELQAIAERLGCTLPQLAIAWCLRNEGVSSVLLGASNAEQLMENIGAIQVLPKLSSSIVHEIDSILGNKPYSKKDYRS

As a reminder, the inhibition is the change of the read-out against control, counted positive when it falls. As for `COc1ccc(OCCC(=O)NCc2ccccc2)cc1`, the cell count in assay [1] is 694. Moreover, the inhibition in assay [1] was 0.4% (inactive); in assay [3], -93.5% (inactive); in assay [7], 4.97% (inactive); in assay [8], 7.69% (inactive). For the same compound, the inhibition of aggregation in assay [2] is 19.2% (inactive). In addition, the nuclei count in assay [2] is 91.9%; in assay [3], 102%. Further, the fluorescence slope in assay [4] is -0.509 (inactive). Moreover, the NADPH fluorescence slope in assay [5] is 9e-06 (inactive). For the same compound, the slope in assay [6] was 0.00495 (inactive).

As to `C1CCc2nnc(-c3nnc4n3CCCCC4)n2CC1`, in assay [1], the cell count was 396. Also, the inhibition in assay [1] is 3% (inactive); in assay [3], -3.6% (inactive); in assay [7] it was 11.6% (inactive); in assay [8] it was 10.3% (inactive). Besides, the inhibition of aggregation in assay [2] was -5.5% (inactive). Besides, the nuclei count in assay [2] amounted to 100%; in assay [3] it was 105%. Also, the fluorescence slope in assay [4] is -0.344 (inactive). Moreover, the NADPH fluorescence slope in assay [5] was -2.9e-05 (inactive). In addition, in assay [6], the slope was 0.00555 (inactive).

In the case of `CCOC(=O)c1c(NC(=O)c2nn(CC)cc2Br)c(C#N)cn1-c1ccccc1`, the cell count in assay [1] turned out to be 467. Moreover, the inhibition in assay [1] was 0.6% (inactive); in assay [3], -36.5% (inactive); in assay [7] it was 0.0192% (inactive); in assay [8], -9.02% (inactive). Besides, the inhibition of aggregation in assay [2] is -9.2% (inactive). Besides, the nuclei count in assay [2] worked out at 51.8%; in assay [3], 93.5%. Besides, the fluorescence slope in assay [4] is -0.407 (inactive). Besides, the NADPH fluorescence slope in assay [5] was -2.9e-05 (inactive). Further, the slope in assay [6] is 0.00368 (inactive).

As for `CCN(CC)CCCNC(=O)c1cn(C)c2ccc(S(=O)(=O)N(C)C)cc2c1=O`, the cell count in assay [1] worked out at 559. Besides, the inhibition in assay [1] is -2.8% (inactive); in assay [3], 69.2% (active); in assay [7], 7.25% (inactive); in assay [8] it was 33.2% (inactive). Moreover, the inhibition of aggregation in assay [2] is -53.9% (inactive). Also, the nuclei count in assay [2] was determined as 73.6%; in assay [3], 98.9%. For the same compound, the fluorescence slope in assay [4] was -0.587 (inactive). Further, the NADPH fluorescence slope in assay [5] is -3.7e-05 (inactive). The slope in assay [6] is 0.00615 (inactive).

For the compound `O=S(=O)(c1cccc(-c2nnco2)c1)N1CCCC1`, the cell count in assay [1] is 453. Besides, the inhibition is 0.5% (inactive) in assay [1], 0.2% (inactive) in assay [3], 8.27% (inactive) in assay [7] and 13.9% (inactive) in assay [8]. Moreover, in assay [2], the inhibition of aggregation is -4.5% (inactive). In addition, the nuclei count in assay [2] was determined as 95.9%; in assay [3], 108%. Moreover, the fluorescence slope in assay [4] was -0.519 (inactive). The NADPH fluorescence slope in assay [5] was -4.3e-05 (inactive). In assay [6], the slope is 0.00457 (inactive).

`O=C(c1c(Cl)nc2sccn12)N(C(=O)c1c(Cl)nc2sccn12)c1ccc(Cl)cn1`: the cell count in assay [1] is 819. The inhibition is 3.8% (inactive) in assay [1], -97.4% (inactive) in assay [3], -31.5% (inactive) in assay [7] and -77.8% (inactive) in assay [8]. Besides, the inhibition of aggregation in assay [2] was -20.1% (inactive). Further, the nuclei count in assay [2] was determined as 103%; in assay [3], 126%. Besides, in assay [4], the fluorescence slope is -0.465 (inactive). For the same compound, the NADPH fluorescence slope in assay [5] is 7.2e-06 (inactive). Further, in assay [6], the slope was 0.00593 (inactive).

Regarding `NC(=O)CCS(=O)(=O)CCN1CCCCC1`, the cell count in assay [1] worked out at 361. Moreover, the inhibition in assay [1] is 5.7% (inactive); in assay [3], -14.9% (inactive); in assay [7], 19.5% (inactive); in assay [8], 23.8% (inactive). The inhibition of aggregation in assay [2] is 2.7% (inactive). Also, the nuclei count amounted to 89.8% in assay [2] and 116% in assay [3]. Moreover, in assay [4], the fluorescence slope is -0.435 (inactive). The NADPH fluorescence slope in assay [5] is 4.4e-05 (inactive). For the same compound, the slope in assay [6] was 0.0056 (inactive).

Consider `O=C(Nc1ncc(Cc2ccccc2)s1)C1CCCO1` (centres undefined), for which the cell count in assay [1] was determined as 455. Further, the inhibition in assay [1] was -3.3% (inactive); in assay [3] it was -1.5% (inactive); in assay [7], -58.5% (inactive); in assay [8], -150% (inactive). Also, the inhibition of aggregation in assay [2] is 11% (inactive). In addition, the nuclei count in assay [2] came to 109%; in assay [3] it was 96.3%. Moreover, the fluorescence slope in assay [4] was -0.563 (inactive). Further, in assay [5], the NADPH fluorescence slope is -1.3e-05 (inactive). Moreover, in assay [6], the slope is 0.00728 (inactive).

Consider `CCOC(=O)CN1CC23C=CC(O2)C(C(=O)NC2CCCC2)C3C1=O` (centres undefined), for which, in assay [1], the cell count came to 671. In addition, the inhibition in assay [1] is 4.1% (inactive); in assay [3], -66.9% (inactive); in assay [7], 11.3% (inactive); in assay [8], 29.5% (inactive). Further, the inhibition of aggregation in assay [2] is 0.3% (inactive). Besides, the nuclei count in assay [2] turned out to be 99.1%; in assay [3], 119%. Further, the fluorescence slope in assay [4] is -0.576 (inactive). For the same compound, in assay [5], the NADPH fluorescence slope was -2.3e-05 (inactive). For the same compound, in assay [6], the slope was 0.00621 (inactive).
